Measurements taken from PubChem BioAssay.
A number with no mark means an inactive call. The rule behind the calls is not given here.

These compounds were tested against Pantothenate synthetase (Mycobacterium tuberculosis (strain ATCC 25618 / H37Rv)) (UniProt P9WIL5) (assay: Coupled enzyme confirmation of inhibitors against recombinant Mtb PanC (AID 375;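 note: 0% = full reaction with vehicle and 100% = no enzyme background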)). Details: coupled enzyme assay; at 10 µM, hits give high values.
Pantothenate synthetase (Mycobacterium tuberculosis (strain ATCC 25618 / H37Rv)), sequence (P9WIL5 whole entry, looked up): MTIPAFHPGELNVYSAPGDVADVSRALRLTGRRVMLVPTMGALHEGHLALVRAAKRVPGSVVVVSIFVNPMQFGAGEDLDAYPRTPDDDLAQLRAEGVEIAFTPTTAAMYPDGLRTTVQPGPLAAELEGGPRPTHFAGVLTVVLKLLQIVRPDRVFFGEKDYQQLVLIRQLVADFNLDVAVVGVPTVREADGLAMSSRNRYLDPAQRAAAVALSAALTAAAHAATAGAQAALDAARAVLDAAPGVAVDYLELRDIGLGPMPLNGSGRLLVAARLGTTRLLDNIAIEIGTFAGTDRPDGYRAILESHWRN

Question: How did the inhibition turn out when `C/C(Cl)=C\Cn1c(NCCc2ccccc2)nc2c1c(=O)n(C)c(=O)n2C` was run?
Answer: 1%

Question: How did the inhibition turn out when `CCCCCn1c(=O)[nH]c2cc(C(=O)NCCN3CCOCC3)ccc2c1=O` was run?
Answer: 1%

Question: Which inhibition does the source give for `CCCCC(CC)CNC(=O)C1CCCN(S(=O)(=O)c2cnc[nH]2)C1` (stereo not given) here?
Answer: 0%

Question: How did the inhibition turn out when `CCOC(=O)c1cc2oc(C)cc2n1CC(=O)OC1CCCCC1` was run?
Answer: 1%

Question: Which inhibition does the source give for `COc1ccc(Cl)cc1NC(=O)CSc1nncn1-c1cccnc1` here?
Answer: 9%

Question: How did the inhibition turn out when `Cc1ccc2[nH]cc(C(=O)CN3CCC4(CC3)OCCO4)c2c1` was run?
Answer: 0%

Question: With `CC(C)(CSc1nncn1N)NS(=O)(=O)c1ccc(Cl)cc1` as the compound, how does the inhibition read?
Answer: 0%

Question: Which inhibition does the source give for `O=C(NCCO)c1scc2c1OCCO2` here?
Answer: 4%

Question: For `Cc1nnc(NC(=O)CCC(=O)N2CCC(C)CC2)s1`, which inhibition is on record?
Answer: 0%

Question: With `COc1ccccc1NCN1C(=O)CCC1=O` as the compound, how does the inhibition read?
Answer: 3%

Question: With `O=C(CC(=O)c1cc(Cl)ccc1O)c1ccccc1` as the compound, how does the inhibition read?
Answer: 0%

Question: Which inhibition does the source give for `CC(C)C(NC(=O)c1ccccc1NC(=O)c1ccco1)C(=O)O` (stereo not given) here?
Answer: 4%

Question: With `Cc1nn(C)cc1C1C2=C(CC(C)(C)CC2=O)OC2=C1C(=O)CC(C)(C)C2` as the compound, how does the inhibition read?
Answer: 0%

Question: How did the inhibition turn out when `COc1ccccc1NC(=O)C1=C(C)Nc2nc(CCCO)nn2C1c1cccnc1` (stereo not given) was run?
Answer: 1%

Question: `COc1cc(OC)cc(-n2nnnc2SCC(=O)N2CCCC2)c1` was tested. Which inhibition did it give?
Answer: 0%

Question: Which inhibition does the source give for `N#CC1=C(N)N(c2ccccc2)C(c2ccccc2)C1(C#N)C#N` (stereo not given) here?
Answer: 0%

Question: For `COC(=O)c1onc(C(=O)c2ccccc2)c1C(=O)OC`, which inhibition is on record?
Answer: 0%

Question: `O=C(O)c1cc(=O)cc(C(=O)O)[nH]1` was tested. Which inhibition did it give?
Answer: 0%

Question: Which inhibition does the source give for `O=C(NC1CC2CCC1C2)c1ccc(CN2CCOCC2)cc1` (stereo not given) here?
Answer: 5%

Question: For `COc1cc(NC(=O)C2CCCN2S(=O)(=O)c2cccc3cccnc23)cc(OC)c1OC` (stereo not given), which inhibition is on record?
Answer: 0%

Question: How did the inhibition turn out when `CCSc1nnc(NC(=O)c2cc(C)oc2C)s1` was run?
Answer: 11%

Question: How did the inhibition turn out when `CCOC(=O)NC(c1ccccc1)C1CCCCC1=O` (stereo not given) was run?
Answer: 0%

Question: Which inhibition does the source give for `O=C(CSc1nnc(-c2cccs2)o1)NCC1CN(Cc2ccccc2)CCO1` (stereo not given) here?
Answer: 0%

Question: For `CCCSc1nnc(-c2ccccc2NC(=O)CC)c(=O)[nH]1`, which inhibition is on record?
Answer: 0%

Question: Which inhibition does the source give for `O=C(C1CC1(c1ccccc1)c1ccccc1)N1CCOCC1` (stereo not given) here?
Answer: 0%

Question: `O=C(CN(Cc1ccco1)C(=O)c1cc(=O)[nH]c2ccccc12)Nc1ccccc1Br` was tested. Which inhibition did it give?
Answer: 0%

Question: With `Oc1c(Cl)cc(Cl)c2c1NCCC2` as the compound, how does the inhibition read?
Answer: 1%

Question: For `CCn1nc(C(=O)O)c(=O)c2cc3c(cc21)OCO3`, which inhibition is on record?
Answer: 5%

Question: With `CCn1c(C)nc2cc(C(=O)OC(C(F)(F)C(F)F)C(F)(F)C(F)F)ccc21` as the compound, how does the inhibition read?
Answer: 0%

Question: With `COc1ccc2nc(S(=O)Cc3ncc(C)c(OC)c3C)[nH]c2c1` (stereo not given) as the compound, how does the inhibition read?
Answer: 4%

Question: With `CC(=O)NC(Cc1cc(C)ccc1C)C(=O)N1CCN(C(=O)Nc2ccc(C(C)=O)cc2)CC1` (stereo not given) as the compound, how does the inhibition read?
Answer: 0%

Question: Which inhibition does the source give for `O=C(NC1CC1)C1CCC(=O)N1C1CCCC1` (stereo not given) here?
Answer: 4%

Question: For `Cc1ccc(CCNC(=O)C2CCN(S(=O)(=O)c3c(C)nn(C)c3C)CC2)cc1`, which inhibition is on record?
Answer: 0%

Question: How did the inhibition turn out when `Cn1c(=O)c2c(nc(SCCCC#N)n2Cc2ccccc2F)n(C)c1=O` was run?
Answer: 0%

Question: With `CN(C)CC(C(=O)c1ccccc1)c1ccccc1` (stereo not given) as the compound, how does the inhibition read?
Answer: 4%

Question: How did the inhibition turn out when `CCCc1cc(=O)n2[nH]c(-c3ccc(Br)cc3)cc2n1` was run?
Answer: 0%

Question: Which inhibition does the source give for `CCCn1c(SCC(=O)Nc2ccccc2C(=O)OC)nc2c1c(=O)n(C)c(=O)n2C` here?
Answer: 3%

Question: `O=C(N1CCN(c2ccccc2F)CC1)C12CC3CC(CC(C3)C1)C2` was tested. Which inhibition did it give?
Answer: 0%

Question: For `CCCSC1=C(C#N)C(c2cc(OC)ccc2OC)CC(=O)N1` (stereo not given), which inhibition is on record?
Answer: 14%

Question: Which inhibition does the source give for `COc1ccccc1CC(=O)Nc1ccc(OC)c(OC)c1` here?
Answer: 3%
